The values below come from PubChem BioAssay AID488896 (Broad Institute, 2010).

About 3,100 (0.97%) of roughly 320,000 compounds were called active. This excerpt belongs to a sample that is enriched for actives. Values without a mark were called inactive.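 Rule for the calls: active = mean replicate inhibition of at least 70% and a set share of replicates each scoring 70 or more; inconclusive = meets just one of the two criteria; inactive = fails both criteria.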

One may read the inhibition as the relative decrease from the control value, in per cent.

Sequence of Scavenger receptor class B member 1 (Mus musculus) (Q61009 whole entry, looked up): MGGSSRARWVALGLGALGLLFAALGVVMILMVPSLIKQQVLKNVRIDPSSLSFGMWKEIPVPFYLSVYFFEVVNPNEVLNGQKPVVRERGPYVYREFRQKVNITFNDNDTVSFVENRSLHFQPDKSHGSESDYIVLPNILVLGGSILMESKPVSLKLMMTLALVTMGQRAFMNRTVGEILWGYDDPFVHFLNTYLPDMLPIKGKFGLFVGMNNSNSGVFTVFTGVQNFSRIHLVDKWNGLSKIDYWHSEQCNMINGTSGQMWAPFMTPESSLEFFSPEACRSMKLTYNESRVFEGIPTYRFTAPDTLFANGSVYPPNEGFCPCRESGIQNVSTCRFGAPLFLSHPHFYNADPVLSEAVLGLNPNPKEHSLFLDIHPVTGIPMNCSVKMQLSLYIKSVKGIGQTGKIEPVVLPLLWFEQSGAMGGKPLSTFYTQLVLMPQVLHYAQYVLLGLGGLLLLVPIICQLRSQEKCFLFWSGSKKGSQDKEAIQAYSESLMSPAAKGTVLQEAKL

This assay concerns the target Scavenger receptor class B member 1 (Mus musculus) (UniProt Q61009). The assay can be described thus: mouse SR-BI DiI-HDL uptake blockers – ldlA[mSR-BI] cells, fluorescence, single point, primary screen (AID 488896).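 Note: 0% = median of neutral control wells and 100% = median of positive control wells.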 Particulars: ldlA[mSR-BI] CHO cells, 3 h, at 12.5 µM, active compounds read high.
On to `COc1cccc(/C=C2\SC(=N)N(c3ccc(F)cc3)C2=O)c1`, for which the inhibition is 80.3% (active).

As to `CCCN(CCC)S(=O)(=O)c1cc2c(cc1Br)CCN2C(=O)CC`, the inhibition was 7.1%.

Consider `O=C(NNC(=O)c1ccccc1O)c1ccccc1O`, for which the inhibition was 124% (active).

With `CN(C)c1ccc(/C=N/Nc2cc(N3CCOCC3)nc(N3CCOCC3)n2)cc1`, the inhibition is 78.8% (active).

As to `c1ccc(-c2c[nH]c(-c3ccccc3)c2)cc1`, the inhibition is 9.83%.

With `CC12CCCCC1=CC(=O)CC2` (configuration not stated), the inhibition was -0.111%.

On to `Cn1c(=O)[nH]c2c(c(C(=O)O)nn2C)c1=O`, for which the inhibition was -13.4%.

`CN(C(=O)c1cccc(NC(=O)Cc2ccc(NC(=O)C3CCN(C(=O)C4CCCCC4)CC3)cc2)c1)C1CCC1`: the inhibition is 28.2%.

Consider `O=C1c2ccccc2C(=O)N1CCCCCCN1C(=O)c2ccccc2C1=O`, for which the inhibition is 7.39%.

For the compound `COc1ccc(CCNc2nc(-c3cccc(NC(C)=O)c3)cs2)cc1OC`, the inhibition is 75.5% (active).

Take `CC(=O)OC1CCC2C3CCC4=C(CC(F)C(=O)C4)C3CCC12C` (configuration not stated): the inhibition was 3.99%.

With `COC(=O)c1nc2n(n1)C(c1ccc([N+](=O)[O-])cc1)C(C(=O)Nc1ccc(Cl)cc1)=C(C)N2` (configuration not stated), the inhibition was -8.37%.

For `CC(C)c1ccc(C=NNc2ccc([N+](=O)[O-])cn2)cc1`, the inhibition is -2.92%.

Take `Nc1nonc1-n1nnc(C(=O)N/N=C/c2cc(Br)ccc2O)c1CSC1=NCCS1`: the inhibition was 104% (active).

Consider `O=C(N/N=C/c1ccoc1)c1ccc(Cl)cc1Cl`, for which the inhibition is -28.2%.

As to `Cc1cccc(C(=O)Nc2ccccc2N2CCN(c3ccc(F)cc3)CC2)c1`, the inhibition was 74.9% (active).

Consider `CCCN(CC(=O)Nc1ccccc1C)C(=O)c1ccc(OCC(=O)N2CCOCC2)c(OCC)c1`, for which the inhibition is 13.8%.

In the case of `CC(=NNC(=O)c1ccncc1)c1ccc(Cl)c(Cl)c1`, the inhibition was 6.02%.

Consider `NC(=O)C1(Nc2ccccc2Cl)CCCC1`, for which the inhibition is -5.33%.

In the case of `Cc1ccc(C)c(N2CCN(C(=O)CCCn3c(=O)c4cccn4c4cccnc43)CC2)c1`, the inhibition is 84.4% (active).

With `Cc1ccc(S(=O)(=O)N2CCN(C(=O)COC(=O)/C=C/c3cccc(Cl)c3)CC2)c(C)c1`, the inhibition was -11.6%.

Regarding `Cc1ccc(C(C)C)c(OCCSc2nc3ccccc3n2CC(=O)O)c1`, the inhibition was -2.24%.

In the case of `COc1ccc(OC)c(-c2csc(NC(=O)COC(=O)C3CC3)n2)c1`, the inhibition was 29.7%.

As to `OCC1(CO)CC2(C1)CC(CO)(CO)C2`, the inhibition is -21.2%.

Turning to `CS(=O)(=O)c1ccc2nc(NC(=O)C3C4C=CC(C4)C3C(=O)O)sc2c1` (configuration not stated), the inhibition is 5.33%.

Turning to `Cc1ccc(Nc2nc(N3CCOCC3)nc(N3CCOCC3)n2)cc1Cl`, the inhibition was 55%.

With `CCC1(C)COC(c2ccc(OC)c(OC)c2)OC1` (configuration not stated), the inhibition was -11.4%.

Take `Cc1cccc(S(=O)(=O)CC(=O)Nc2nc(-c3ccccc3)cs2)c1`: the inhibition is -18%.

On to `COc1ccc(/C=C2\SC(=N)N(c3ccc(F)cc3)C2=O)cc1`, for which the inhibition was 13.3%.

For `CCOc1ccc(NC(=O)CN(C)C(=O)CCSc2ccc(F)cc2)cc1OCC`, the inhibition is 39.6%.

`CCC(C(=O)OCC(=O)Nc1c(Cl)cc(Cl)cc1Cl)c1ccccc1` (configuration not stated): the inhibition is -13.8%.

In the case of `CCOc1cc2ccccc2cc1C(=O)Nc1ccccn1`, the inhibition is 58.6%.

On to `COc1ccc(C(=O)N(C)Cc2ccc(OC)c(OC)c2OC)cc1S(=O)(=O)N1CCOCC1`, for which the inhibition was -8.86%.

`O=C(N/N=C/c1ccccc1O)/C(=C/c1ccccc1)CCO`: the inhibition was 24.8%.

As for `CC(=O)Nc1ccc(NC(=O)COc2ccccc2C(=O)Nc2cccc(Cl)c2Cl)cc1`, the inhibition was 63.3%.

For `COc1cccc(C(=O)Nc2nnc(S(=O)(=O)N3CCCCC3)s2)c1`, the inhibition is -13.3%.

`CCOc1ccc(C(C)=O)cc1COC(=O)c1cnc(Cl)c(Cl)c1`: the inhibition was -10.9%.

On to `CCOc1ccc(NC(=O)c2ccc(NC(=O)C3CCCO3)cc2)cc1` (configuration not stated), for which the inhibition was 24.7%.

Consider `CN(C)c1ccc(C2N(C)C(=O)c3ccccc3N2C)cc1` (configuration not stated), for which the inhibition was -4.86%.

Turning to `COc1ccc(S(=O)(=O)N2CCC(C(=O)OCC(=O)c3ccccc3)CC2)cc1[N+](=O)[O-]`, the inhibition was -14.3%.

On to `O=C(NCc1ccccc1)c1cccc(NC(=O)C2CCCCC2)c1`, for which the inhibition was 0.488%.

With `Cc1cc(NC(=O)C(C)SCC(=O)Nc2cccc(S(=O)(=O)N3CCCCCC3)c2)no1` (configuration not stated), the inhibition was 41.5%.

For `CCC(=O)Nc1ccc(S(=O)(=O)NCC2CCCO2)cc1` (configuration not stated), the inhibition is 16.2%.

In the case of `COc1cc2c(cc1OC)C1C(=O)c3cc(OS(C)(=O)=O)c(OC)cc3C1N(C)C2=O` (configuration not stated), the inhibition was -1%.

On to `COCCNc1cc(-c2ccccc2)nc2cc(-c3cccc(F)c3)nn12`, for which the inhibition is 71.2% (active).

Consider `CCOc1ccc(C(C)=O)cc1COC(=O)CNC(=O)c1cccs1`, for which the inhibition was 72.6% (active).

For `O=C1OC(Cc2ccccc2)C(c2ccccc2)C1=O` (configuration not stated), the inhibition was -5.71%.

Turning to `COc1ccccc1NC(=O)c1ccc(C)s1`, the inhibition is 18%.

With `CCC(C(=O)OCC(=O)Nc1ccccc1-c1ccccc1)c1ccccc1` (configuration not stated), the inhibition is -4.74%.

As for `CCCCC(=O)Nc1ccccc1N1CCN(c2ccc(F)cc2)CC1`, the inhibition was 34%.

`CN(CCc1ccccc1)C(=O)c1cccc(NC(=O)Cc2cccc(NC(=O)C3CCCN(C(=O)C4CCC4)C3)c2)c1` (configuration not stated): the inhibition was 26.9%.

As to `CCCCCC(=O)Nc1ccc(C(=O)N/N=C/c2ccc([N+](=O)[O-])cc2)cc1`, the inhibition is 92.9% (active).

With `CCOc1cc(CN2CCN(C(=O)CC(C)C)CC2)ccc1OC`, the inhibition is 1.83%.

With `COc1ccc(OC)c(Nc2nc(-c3ccc(O)c(O)c3)cs2)c1`, the inhibition was 108% (active).

As to `COc1ccc(CCNC(=O)c2ccc(NC(=O)CC3SC(N4CCCCC4)=NC3=O)cc2)cc1OC` (configuration not stated), the inhibition is 66.6%.

Consider `O=C(COC(=O)c1cc(S(=O)(=O)N2CCCCC2)ccc1Cl)NCc1ccco1`, for which the inhibition was 17.2%.

For the compound `CCOc1cc(NC(=O)c2ccccn2)c(OCC)cc1NC(=O)c1ccc(OC)cc1`, the inhibition was 72.3% (active).

`O=c1c2ccccc2ncn1CCc1ccncc1`: the inhibition is -5.47%.

`O=S(=O)(Nc1ccc2ccccc2c1)N1CCCCC1`: the inhibition is 1.03%.

For `CCC(=O)Nc1nc(C)c(C(=O)Nc2cccc(Cl)c2)s1`, the inhibition is 49.6%.

Regarding `COc1cc(NC(=O)c2cccs2)ccc1NC(=O)c1ccccc1Cl`, the inhibition is 83.3% (active).

`c1ccc2c(c1)OC1OC2Oc2ccccc21`: the inhibition is -7.46%.

For `COc1ccc2oc(C(=O)OCC(=O)N(CC(C)C)c3c(N)n(Cc4ccccc4)c(=O)[nH]c3=O)c(C)c2c1`, the inhibition was 71% (active).

Take `COc1ccc(CNC(=O)CN2C(=O)c3ccccc3S2(=O)=O)cc1`: the inhibition is -16.4%.

In the case of `COc1ccc(Cl)cc1NC(=O)c1oc(C)nc1C`, the inhibition is 10.4%.

In the case of `O=c1ccn([C@@H]2O[C@H](CNS(=O)(=O)c3cc4ccccc4s3)[C@@H](O)[C@H]2O)c(=O)[nH]1`, the inhibition is -11%.

On to `CCCCN(C(=O)c1cccc(N2C(=O)c3ccccc3C2=O)c1)c1c(N)n(CCCC)c(=O)[nH]c1=O`, for which the inhibition is 9.37%.

In the case of `COc1ccc(Br)cc1C(=O)Nc1cccc(C)c1C`, the inhibition is 76.2% (active).

Turning to `Cc1ccc(C)c(N2CCN(C(=O)CCCCn3c(=O)[nH]c4ccccc4c3=O)CC2)c1`, the inhibition was 16.6%.

For the compound `CC1CN(Cc2ccccc2)C(=S)NC1=O` (configuration not stated), the inhibition was -4.96%.

As to `O=C(Nc1ccc(S(=O)(=O)Nc2nccs2)cc1)c1cccc(S(=O)(=O)N2CCOCC2)c1`, the inhibition is -0.76%.

Turning to `O=C(COC(=O)c1ccc(O)cc1O)NC(=O)c1ccccc1`, the inhibition was -38.7%.

In the case of `CCc1ccnc(NC(=O)Nc2ccc(OCc3ccccc3)cc2)c1`, the inhibition was 81.9% (active).

Turning to `CC(C)Sc1nc(N)nc2c1ncn2C1OC(CO)C(O)C1O` (configuration not stated), the inhibition is -12.5%.

With `O=S(=O)(O)c1cc2onnc2c2ccccc12`, the inhibition is -15.5%.

`COc1ccc(Cl)cc1C=CC=Nc1ccc(S(N)(=O)=O)cc1`: the inhibition was -39.7%.

In the case of `Cc1cc([N+](=O)[O-])ccc1NC(=O)c1ccc(NC(=O)C(C)C)cc1`, the inhibition is 74.9% (active).

On to `C[C@H](O)[C@@H]1C(=O)N2CCc3ccc(N4CCOCC4)cc3[C@@H]2C[C@@H]1N(C)C(=O)C(C)(C)C`, for which the inhibition is -2.83%.

In the case of `COc1ccc(-c2sc3ccc(OC)cc3c2C#Cc2ccccn2)cc1`, the inhibition was 56.6%.

Turning to `O=C(O)c1ccccc1C(=O)Nc1nc(-c2ccccc2)cs1`, the inhibition is -7.75%.

`CCCCC(=O)N/N=C(\C)CC(=O)Nc1cc(Cl)ccc1OC`: the inhibition is 27.7%.

For `CCN1C(=O)/C(=C\N2CCN(c3cccc(Cl)c3)CC2)SC1=S`, the inhibition was 8.1%.

For the compound `C(=N\Nc1ccc2ccccc2n1)/c1ccc2c(c1)OCO2`, the inhibition is 7.43%.

Take `COc1cccc(/C=N/NC(=O)CNC(=O)c2ccc(S(=O)(=O)N3CCOCC3)cc2)c1OC`: the inhibition is 8.73%.

Regarding `Cc1csc(NC(=O)Nc2ccccc2[N+](=O)[O-])n1`, the inhibition was 2.45%.

For `CCCCN1CC(COCc2ccccc2)OCCS1(=O)=O` (configuration not stated), the inhibition was -17.3%.

Take `Cc1ccc(SCc2c(C(=O)N/N=C/c3cccnc3)nnn2-c2nonc2N)cc1`: the inhibition was -5.04%.

As for `O=C(CNC(=O)c1cc(S(=O)(=O)N2CCOCC2)ccc1N1CCCC1)Nc1ccc(F)c(F)c1`, the inhibition is 12.1%.

Regarding `O=C(O)c1ccc(NN=CC2=C(N3CCOCC3)/C(=C/c3ccccc3)CC2)cc1`, the inhibition was -13%.

As for `Cc1ccc(NC(=O)c2ccccn2)cc1S(=O)(=O)N1CCOCC1`, the inhibition is -25.4%.

Consider `COc1cc2c(cc1OC)C(Cc1cc(OC)c(OC)cc1[N+](=O)[O-])=NCC2`, for which the inhibition is -13%.

Take `COc1ccc(/C=N/N=C2/C(=O)Nc3ccccc32)cc1O`: the inhibition is -2.91%.
